Results published in the supplement of paper PMC11732987, “Enantioselective OTUD7B fragment discovery through chemoproteomics screening and high-throughput optimisation” (Communications Chemistry, 2025).

Columns and labels:
Assay in all cases: log2 ratio of Biotin-Ahx-Ub-VS probe labelling (fragment/DMSO); higher = less target engagement (more negative = stronger competition), active = hit call of the paper (q ≤ 0.05, log2 ratio ≤ -1)
Settings in all cases: compound concentration: 200 uM; treatment time: 3 h
USP19 = target: T1, USP19 (UniProt O94966)
T1 sequence (whole entry): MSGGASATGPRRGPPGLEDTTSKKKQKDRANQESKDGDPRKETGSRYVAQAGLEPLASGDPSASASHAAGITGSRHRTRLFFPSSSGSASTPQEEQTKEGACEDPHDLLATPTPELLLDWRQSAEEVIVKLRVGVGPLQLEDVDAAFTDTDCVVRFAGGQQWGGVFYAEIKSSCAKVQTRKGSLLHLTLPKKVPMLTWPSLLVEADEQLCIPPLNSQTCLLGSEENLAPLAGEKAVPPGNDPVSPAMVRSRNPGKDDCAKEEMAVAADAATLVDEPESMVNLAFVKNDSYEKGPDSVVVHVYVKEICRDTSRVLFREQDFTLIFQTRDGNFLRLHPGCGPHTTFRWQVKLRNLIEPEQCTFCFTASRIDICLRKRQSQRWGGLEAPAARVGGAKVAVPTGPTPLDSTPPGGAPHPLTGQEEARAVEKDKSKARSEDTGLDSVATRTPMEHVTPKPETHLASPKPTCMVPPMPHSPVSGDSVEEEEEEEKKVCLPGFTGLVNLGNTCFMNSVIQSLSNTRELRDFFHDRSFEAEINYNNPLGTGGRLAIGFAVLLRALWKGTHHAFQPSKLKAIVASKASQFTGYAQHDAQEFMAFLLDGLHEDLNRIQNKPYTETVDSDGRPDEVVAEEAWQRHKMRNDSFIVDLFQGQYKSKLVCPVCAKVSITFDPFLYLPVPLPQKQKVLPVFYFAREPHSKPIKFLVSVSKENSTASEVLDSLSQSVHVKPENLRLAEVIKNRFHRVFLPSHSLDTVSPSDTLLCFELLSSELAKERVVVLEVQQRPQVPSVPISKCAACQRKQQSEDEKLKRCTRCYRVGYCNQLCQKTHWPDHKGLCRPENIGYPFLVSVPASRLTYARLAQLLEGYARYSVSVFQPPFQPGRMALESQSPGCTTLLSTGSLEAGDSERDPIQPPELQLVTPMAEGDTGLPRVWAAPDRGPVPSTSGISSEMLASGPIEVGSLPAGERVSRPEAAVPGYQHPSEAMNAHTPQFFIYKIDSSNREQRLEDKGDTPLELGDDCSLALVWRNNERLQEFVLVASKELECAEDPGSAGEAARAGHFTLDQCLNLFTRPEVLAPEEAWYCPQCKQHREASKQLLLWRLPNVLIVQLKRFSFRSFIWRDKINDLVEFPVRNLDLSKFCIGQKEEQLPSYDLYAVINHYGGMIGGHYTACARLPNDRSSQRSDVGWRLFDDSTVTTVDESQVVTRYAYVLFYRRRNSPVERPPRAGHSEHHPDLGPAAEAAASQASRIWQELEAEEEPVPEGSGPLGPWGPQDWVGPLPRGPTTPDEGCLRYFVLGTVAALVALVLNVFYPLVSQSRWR
In short: (§1)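 Each value is an average log2 ratio of fragment to vehicle, tested by unpaired t-test. The underlying Spectronaut label-free quantities were global-median-normalised, and only proteins with ≥2 unique peptides were included. Triplicate HEK293T lysate samples (495 µg) were exposed to fragment at 200 µM or vehicle for 3 h, then to Biotin-Ahx-Ub-VS at 0.5 µM final for 1 h, before NeutrAvidin enrichment of labelled DUBs, LysC and trypsin digestion, and diaPASEF LC-MS/MS.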

USP22 = target: T2, USP22 (UniProt Q9UPT9)
T2 sequence (whole entry): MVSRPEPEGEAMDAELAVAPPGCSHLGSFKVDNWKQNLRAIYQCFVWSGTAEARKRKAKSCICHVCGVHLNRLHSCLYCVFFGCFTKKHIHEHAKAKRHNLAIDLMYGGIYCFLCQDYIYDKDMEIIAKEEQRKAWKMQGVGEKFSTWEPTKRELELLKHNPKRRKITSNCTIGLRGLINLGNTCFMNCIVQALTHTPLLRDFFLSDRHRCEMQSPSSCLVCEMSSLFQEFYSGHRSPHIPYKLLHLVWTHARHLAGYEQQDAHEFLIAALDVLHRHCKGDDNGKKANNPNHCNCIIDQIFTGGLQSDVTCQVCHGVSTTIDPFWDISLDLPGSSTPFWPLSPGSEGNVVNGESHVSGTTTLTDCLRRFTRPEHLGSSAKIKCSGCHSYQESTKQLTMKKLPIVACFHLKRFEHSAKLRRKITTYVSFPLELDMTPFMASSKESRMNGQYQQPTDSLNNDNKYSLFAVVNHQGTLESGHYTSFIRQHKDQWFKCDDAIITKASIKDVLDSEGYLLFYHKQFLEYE
In short: as §1

USP24 = USP24 (UniProt Q9UPU5)
In short: as §1

USP25 = target: T3, USP25 (UniProt Q9UHP3)
T3 sequence (whole entry): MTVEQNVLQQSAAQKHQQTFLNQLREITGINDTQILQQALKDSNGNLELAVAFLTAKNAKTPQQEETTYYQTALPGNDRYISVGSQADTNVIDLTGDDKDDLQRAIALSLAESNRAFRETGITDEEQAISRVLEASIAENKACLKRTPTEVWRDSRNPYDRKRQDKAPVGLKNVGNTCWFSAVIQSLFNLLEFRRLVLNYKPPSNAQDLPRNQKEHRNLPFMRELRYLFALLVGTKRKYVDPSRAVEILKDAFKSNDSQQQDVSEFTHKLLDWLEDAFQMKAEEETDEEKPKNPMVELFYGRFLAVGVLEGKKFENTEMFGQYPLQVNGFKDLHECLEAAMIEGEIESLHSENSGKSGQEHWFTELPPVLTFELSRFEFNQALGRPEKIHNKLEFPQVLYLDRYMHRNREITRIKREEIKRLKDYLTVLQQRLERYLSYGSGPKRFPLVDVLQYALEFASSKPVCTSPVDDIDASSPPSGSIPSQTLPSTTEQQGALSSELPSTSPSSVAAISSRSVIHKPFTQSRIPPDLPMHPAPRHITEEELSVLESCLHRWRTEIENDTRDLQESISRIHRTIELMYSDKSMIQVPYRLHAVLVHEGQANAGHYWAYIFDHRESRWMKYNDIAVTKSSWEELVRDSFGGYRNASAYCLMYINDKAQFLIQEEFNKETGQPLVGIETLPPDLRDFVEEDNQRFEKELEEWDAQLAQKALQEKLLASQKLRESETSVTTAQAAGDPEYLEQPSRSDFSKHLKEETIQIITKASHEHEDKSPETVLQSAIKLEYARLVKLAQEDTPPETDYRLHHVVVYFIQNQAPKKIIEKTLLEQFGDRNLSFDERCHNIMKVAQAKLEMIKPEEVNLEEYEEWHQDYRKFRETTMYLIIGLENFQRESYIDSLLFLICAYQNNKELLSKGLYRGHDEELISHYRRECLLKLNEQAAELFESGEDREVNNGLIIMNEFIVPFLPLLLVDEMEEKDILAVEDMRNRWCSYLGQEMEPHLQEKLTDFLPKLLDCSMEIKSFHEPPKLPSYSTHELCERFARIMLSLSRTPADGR
In short: as §1

USP28 = target: T4, USP28 (UniProt Q96RU2)
T4 sequence (whole entry): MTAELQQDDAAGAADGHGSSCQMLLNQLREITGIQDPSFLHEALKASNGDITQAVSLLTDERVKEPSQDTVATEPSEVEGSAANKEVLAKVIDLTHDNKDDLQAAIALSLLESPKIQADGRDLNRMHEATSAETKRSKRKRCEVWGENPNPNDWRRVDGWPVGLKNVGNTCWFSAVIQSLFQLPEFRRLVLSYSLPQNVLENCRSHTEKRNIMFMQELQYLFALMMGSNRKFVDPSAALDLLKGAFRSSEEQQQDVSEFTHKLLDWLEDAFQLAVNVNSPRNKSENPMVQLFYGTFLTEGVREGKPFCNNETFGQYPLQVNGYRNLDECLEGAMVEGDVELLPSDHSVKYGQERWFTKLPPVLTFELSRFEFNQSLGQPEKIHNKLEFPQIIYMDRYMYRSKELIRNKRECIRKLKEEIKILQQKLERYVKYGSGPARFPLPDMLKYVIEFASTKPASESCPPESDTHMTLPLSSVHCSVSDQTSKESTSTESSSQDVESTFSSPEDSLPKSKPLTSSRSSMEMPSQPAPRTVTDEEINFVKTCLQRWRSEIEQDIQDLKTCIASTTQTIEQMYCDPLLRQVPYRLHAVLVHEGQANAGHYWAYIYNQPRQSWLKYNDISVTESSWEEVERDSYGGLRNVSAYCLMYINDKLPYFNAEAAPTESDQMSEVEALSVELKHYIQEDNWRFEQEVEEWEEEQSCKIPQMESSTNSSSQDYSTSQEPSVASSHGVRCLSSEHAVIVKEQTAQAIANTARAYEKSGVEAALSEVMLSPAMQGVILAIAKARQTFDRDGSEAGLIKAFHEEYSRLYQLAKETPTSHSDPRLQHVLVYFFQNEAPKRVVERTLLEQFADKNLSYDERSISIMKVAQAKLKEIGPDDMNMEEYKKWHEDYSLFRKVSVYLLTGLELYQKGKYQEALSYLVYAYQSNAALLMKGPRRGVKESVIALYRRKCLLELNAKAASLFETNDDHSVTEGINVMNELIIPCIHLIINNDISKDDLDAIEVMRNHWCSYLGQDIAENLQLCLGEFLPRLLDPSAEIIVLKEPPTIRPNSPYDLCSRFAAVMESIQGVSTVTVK
In short: as §1

Measured: log2 ratio of Biotin-Ahx-Ub-VS probe labelling

Chain of USP24 (Q9UPU5 whole entry): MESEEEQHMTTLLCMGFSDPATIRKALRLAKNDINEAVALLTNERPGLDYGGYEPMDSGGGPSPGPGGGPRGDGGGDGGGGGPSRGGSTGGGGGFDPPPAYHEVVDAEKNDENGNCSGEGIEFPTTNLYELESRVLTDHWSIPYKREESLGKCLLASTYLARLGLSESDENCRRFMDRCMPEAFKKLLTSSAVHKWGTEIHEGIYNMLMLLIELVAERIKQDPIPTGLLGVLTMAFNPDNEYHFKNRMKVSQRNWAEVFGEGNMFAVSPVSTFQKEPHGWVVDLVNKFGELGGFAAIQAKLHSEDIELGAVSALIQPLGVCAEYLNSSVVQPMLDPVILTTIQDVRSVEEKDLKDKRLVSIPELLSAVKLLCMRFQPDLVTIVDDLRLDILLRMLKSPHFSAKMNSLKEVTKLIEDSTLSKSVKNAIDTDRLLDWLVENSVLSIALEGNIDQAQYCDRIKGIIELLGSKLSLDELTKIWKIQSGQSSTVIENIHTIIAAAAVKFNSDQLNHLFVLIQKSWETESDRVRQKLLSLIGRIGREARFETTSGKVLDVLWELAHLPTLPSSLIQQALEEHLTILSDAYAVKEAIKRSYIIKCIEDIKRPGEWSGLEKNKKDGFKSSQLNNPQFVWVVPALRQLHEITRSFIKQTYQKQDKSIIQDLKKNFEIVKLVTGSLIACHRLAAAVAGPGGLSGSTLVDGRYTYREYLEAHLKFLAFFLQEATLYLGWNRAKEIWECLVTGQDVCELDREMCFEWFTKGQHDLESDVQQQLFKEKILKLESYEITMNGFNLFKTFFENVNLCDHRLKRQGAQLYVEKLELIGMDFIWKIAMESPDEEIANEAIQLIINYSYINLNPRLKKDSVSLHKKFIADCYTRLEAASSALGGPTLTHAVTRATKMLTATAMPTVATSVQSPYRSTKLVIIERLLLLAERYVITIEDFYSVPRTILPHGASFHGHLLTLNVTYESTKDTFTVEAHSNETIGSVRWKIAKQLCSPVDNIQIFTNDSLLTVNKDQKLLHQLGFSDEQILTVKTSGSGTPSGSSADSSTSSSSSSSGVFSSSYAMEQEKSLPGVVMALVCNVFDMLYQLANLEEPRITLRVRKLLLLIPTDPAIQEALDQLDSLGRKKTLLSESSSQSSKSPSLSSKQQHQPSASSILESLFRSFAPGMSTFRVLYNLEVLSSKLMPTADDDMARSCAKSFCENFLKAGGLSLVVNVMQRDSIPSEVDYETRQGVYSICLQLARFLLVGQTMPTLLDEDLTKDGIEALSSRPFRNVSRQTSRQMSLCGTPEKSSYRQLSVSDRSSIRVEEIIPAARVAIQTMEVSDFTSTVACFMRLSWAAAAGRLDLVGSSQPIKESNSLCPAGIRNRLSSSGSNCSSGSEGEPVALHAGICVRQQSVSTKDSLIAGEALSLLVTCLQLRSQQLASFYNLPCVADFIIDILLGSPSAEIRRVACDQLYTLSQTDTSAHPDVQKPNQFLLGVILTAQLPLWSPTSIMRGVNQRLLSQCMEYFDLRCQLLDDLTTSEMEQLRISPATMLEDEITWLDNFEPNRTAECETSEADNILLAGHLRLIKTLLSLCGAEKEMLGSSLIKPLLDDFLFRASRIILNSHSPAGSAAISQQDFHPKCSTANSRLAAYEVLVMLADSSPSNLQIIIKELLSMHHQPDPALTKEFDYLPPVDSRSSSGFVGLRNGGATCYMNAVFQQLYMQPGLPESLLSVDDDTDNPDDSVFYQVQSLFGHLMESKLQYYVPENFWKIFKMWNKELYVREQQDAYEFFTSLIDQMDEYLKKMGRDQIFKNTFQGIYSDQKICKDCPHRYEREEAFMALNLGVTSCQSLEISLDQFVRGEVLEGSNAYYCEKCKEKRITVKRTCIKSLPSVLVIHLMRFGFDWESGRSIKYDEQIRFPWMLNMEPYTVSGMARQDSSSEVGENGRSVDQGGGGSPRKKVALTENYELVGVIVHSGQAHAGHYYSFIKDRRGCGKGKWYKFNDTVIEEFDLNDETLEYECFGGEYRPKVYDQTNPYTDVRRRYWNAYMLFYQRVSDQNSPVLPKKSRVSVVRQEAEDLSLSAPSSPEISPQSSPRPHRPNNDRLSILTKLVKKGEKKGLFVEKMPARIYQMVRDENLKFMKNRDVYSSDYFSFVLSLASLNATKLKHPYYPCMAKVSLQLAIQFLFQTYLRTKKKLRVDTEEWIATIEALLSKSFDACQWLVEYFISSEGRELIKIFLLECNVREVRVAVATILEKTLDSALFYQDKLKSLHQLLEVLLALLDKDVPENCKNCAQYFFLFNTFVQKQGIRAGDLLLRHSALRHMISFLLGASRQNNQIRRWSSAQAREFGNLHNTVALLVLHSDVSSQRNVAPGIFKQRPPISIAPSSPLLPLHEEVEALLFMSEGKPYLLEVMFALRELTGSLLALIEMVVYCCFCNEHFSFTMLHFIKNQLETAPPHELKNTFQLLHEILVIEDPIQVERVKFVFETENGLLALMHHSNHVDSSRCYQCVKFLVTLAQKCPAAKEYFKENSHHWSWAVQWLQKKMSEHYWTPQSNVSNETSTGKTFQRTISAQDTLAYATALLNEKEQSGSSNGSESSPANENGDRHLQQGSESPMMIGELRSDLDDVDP

Cc1ccccc1C1(CNC(=O)CCl)CCOCC1
inactive: USP19 -0.115 | USP22 -0.0958 | USP24 -0.178 | USP25 -0.264 | USP28 -0.284
